Test results as given in PubChem BioAssay AID1671192 (National Center for Advancing Translational Sciences (NCATS), 2021).
Inconclusive results are not listed. Unmarked numbers belong to inactive results. Calls follow the shape of the dose curve; as a rule, active = well fitted curve in the direction sought with a large enough effect; inconclusive = small, poorly fitted or top-dose-only effect, or another doubt; inactive = no such curve, though single readings can be large or run the other way.

target: Polyunsaturated fatty acid lipoxygenase ALOX15 (Homo sapiens) (UniProt P16050); test: Counterscreen qHTS for inhibitors of human arachidonate 12S-lipoxygenase (ALOX12): ALOX15 Assay; conditions: purified ALOX15 enzyme activity; series mostly up to 110 µM; activity change, negative = inhibition: at the top concentration; also: 0% is about no effect
Procedure, shortened: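 Purified human ALOX15 (15hLO-1) at 40 nM in 25 mM HEPES, 0.01% Triton X-100, pH 7.5, preincubated with compound 15 min at RT. Then 50 uM arachidonic acid for 30 min; hydroperoxide detected by Fe-xylenol orange as the 573/405 nm absorbance ratio.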

Sequence of Polyunsaturated fatty acid lipoxygenase ALOX15 (Homo sapiens) (P16050 whole entry, looked up): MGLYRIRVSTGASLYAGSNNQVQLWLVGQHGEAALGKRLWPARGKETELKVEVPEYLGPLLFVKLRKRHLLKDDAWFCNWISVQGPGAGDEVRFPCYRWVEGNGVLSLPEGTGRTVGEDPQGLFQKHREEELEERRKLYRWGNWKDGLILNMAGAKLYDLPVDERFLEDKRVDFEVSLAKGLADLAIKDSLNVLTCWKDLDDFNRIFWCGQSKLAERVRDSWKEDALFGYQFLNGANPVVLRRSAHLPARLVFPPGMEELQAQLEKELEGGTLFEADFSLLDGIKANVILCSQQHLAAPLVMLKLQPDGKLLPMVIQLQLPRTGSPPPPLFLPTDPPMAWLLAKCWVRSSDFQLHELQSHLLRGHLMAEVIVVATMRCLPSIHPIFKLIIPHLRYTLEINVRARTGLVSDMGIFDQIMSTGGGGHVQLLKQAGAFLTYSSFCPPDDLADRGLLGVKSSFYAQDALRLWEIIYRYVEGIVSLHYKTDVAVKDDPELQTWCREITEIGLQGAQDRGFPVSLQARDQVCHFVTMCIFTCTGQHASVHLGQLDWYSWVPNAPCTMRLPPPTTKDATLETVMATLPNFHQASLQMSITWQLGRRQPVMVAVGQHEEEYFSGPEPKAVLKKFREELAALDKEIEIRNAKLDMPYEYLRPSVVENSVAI

In order of rising “activity change, negative = inhibition” value:
1. CN1CC(=O)N(C2CCCNC2)Cc2c(NC3CCC3)ncnc21 (centres undefined)  -24.9% [at 146 µM]
2. COc1ccc(NC2CN(C(=O)OC(C)(C)C)C2)cc1  -15.5% [at 146 µM]
3. Cc1cc(C(=O)NC2CCCC2)c2c(C3CCNCC3)noc2n1  -14.4% [at 146 µM]
4. O=C1NCc2ccccc2CC12CCN(Cc1ccc(O)cc1)CC2  -10.6% [at 146 µM]
5. COc1ccc(F)cc1-c1ccccc1C=O  -5.08% [at 146 µM]
6. c1cc2c(cc1OC1CN(CC3CCCCC3)C1)OCO2  -4.23% [at 146 µM]
7. O=C1NCc2ccccc2CC12CCN(Cc1ccc(Cl)cc1)CC2  -1.13% [at 146 µM]
8. O=C(c1ccncc1)N1CCCC(c2nnc3n2CCNC3)C1 (centres undefined)  11.3% [at 146 µM]
9. Cc1cc(Cl)ccc1-c1ccccc1CN  12.3% [at 146 µM]
10. Cc1ccc(-c2cccc(CN)c2)c(C)c1  14% [at 146 µM]
11. Cc1ccc(-c2ccc(CN)cc2)cc1Cl  24.8% [at 146 µM]

In order of rising “activity change, negative = inhibition” value:
1. CCc1nc2c(c(-c3ccc(OC)cc3)n1)CN([S+](=O)([O-])c1c(C)noc1C)CC2  -23.3%
2. CCOc1cccc(CN2CCC3(Cc4ccccc4CNC3=O)C2)c1 (centres undefined)  -23.1%
3. O=C(NC1CCCCC1)N1CCC(c2nnc3n2CCNC3)CC1  -21.9%
4. Cn1ncc2c(C(=O)NCCc3ccc(Cl)cc3)cc(-c3ccc([S+](C)(=O)[O-])cc3)nc21  -20.8%
5. CN1CC(=O)N(c2cccc(F)c2)Cc2c(NC3CCNCC3)ncnc21  -19%
6. O=C(c1ccc(C(F)(F)F)cc1)N1CC(Oc2ccc3c(c2)OCO3)C1  -14.9%
7. O=C(c1cn2c(n1)CN([S+](=O)([O-])c1cccc(C(F)(F)F)c1)CC2)N1CCOCC1  -11.9%
8. C[S+](=O)([O-])N1Cc2ccccc2CC2(CCN(CC3CCNC3)CC2)C1 (centres undefined)  6.88%
